In the library only some 3.4% were active in any assay of this set; here they are far more common.
FBW7 activator: human FBW7 E3 ligase activation, primary screen; AID 1259310; AlphaScreen FBW7–phospho-cyclin E peptide binding, activator screen; Q969H0; actives 0.13% (n = 650,000); normalized activity (activation), % at 26.1 µM; in the data active = normalized activity above about 1.9%;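 note: purified mutant Fbw7 with reduced substrate affinity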
TEAD-YAP block: TEAD-YAP interaction inhibition. HEK-TIYL cells, TEAD-Gal4/YAP UAS-luciferase luminescence. actives 1.4% (n = 640,000). inhibition, % at 9.12 µM; in the data active = inhibition above about 32%
MITF primary: human MITF inhibition, primary screen; actives 0.91% (n = 650,000); AlphaScreen MITF homodimerization, bead proximity signal; AID 1259374; inhibition, % at 2.6 µM; in the data active = inhibition above about 50%
GPR151 activ: activators of human GPR151; actives 1% (n = 650,000); PathHunter beta-arrestin GPR151 cells, luminescence; activation, % at 11.2 µM; AID 1508602; in the data active = activation above about 4.9%
Target sequence (Q8TDV0 whole entry, looked up): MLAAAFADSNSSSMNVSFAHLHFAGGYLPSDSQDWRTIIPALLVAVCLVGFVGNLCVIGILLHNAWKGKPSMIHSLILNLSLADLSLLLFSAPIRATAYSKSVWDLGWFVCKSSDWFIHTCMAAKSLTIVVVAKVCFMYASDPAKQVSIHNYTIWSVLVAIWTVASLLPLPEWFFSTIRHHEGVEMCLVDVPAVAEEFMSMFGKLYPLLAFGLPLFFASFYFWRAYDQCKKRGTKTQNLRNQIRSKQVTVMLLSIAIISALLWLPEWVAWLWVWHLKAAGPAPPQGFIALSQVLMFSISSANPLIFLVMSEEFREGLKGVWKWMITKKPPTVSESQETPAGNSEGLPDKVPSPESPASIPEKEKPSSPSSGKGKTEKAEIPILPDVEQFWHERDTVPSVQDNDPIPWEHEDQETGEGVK
Numbers stand for hits.

COC(=O)c1cc2sccc2n1CC(=O)c1ccccc1 was read as FBW7 activator inactive, TEAD-YAP block inactive, MITF primary inactive and GPR151 activ inactive.
`CN(C)c1ccc(/C=C/c2cc(C(C)(C)C)nc(C(C)(C)C)c2)cc1` gave FBW7 activator inactive, TEAD-YAP block inactive, MITF primary inactive and GPR151 activ inactive.
Screening Cc1ccc(-c2n[nH]c(=O)c3ccccc23)cc1S(=O)(=O)N1CCN(CCO)CC1 returned FBW7 activator inactive, TEAD-YAP block inactive, MITF primary inactive and GPR151 activ inactive.
O=C(O)c1ccc(N/N=C/C2=C(N3CCOCC3)C(=C\c3ccccc3)/CC2)cc1 was read as FBW7 activator inactive, TEAD-YAP block inactive, MITF primary 62 and GPR151 activ inactive.
CCOc1ccc(NC(=O)CC2S/C(=N\N=C3/C=C(C)CC(C)(C)C3)NC2=O)cc1 (stereo not drawn) was read as FBW7 activator inactive, TEAD-YAP block inactive, MITF primary inactive and GPR151 activ inactive.
`CCOC(=O)c1ccc(S(=O)(=O)N2CCN(C3CCC(C)CC3)CC2)cc1` (stereo not drawn) gave FBW7 activator inactive, TEAD-YAP block inactive, MITF primary inactive and GPR151 activ inactive.
`Cc1[nH]c2ccc(OC(F)(F)F)cc2c1CCNC(=O)c1cc([N+](=O)[O-])ccc1Cl` gave FBW7 activator inactive, TEAD-YAP block 66, MITF primary inactive and GPR151 activ inactive.
Screening Oc1cccc(-c2cnc3c(N4CCOCC4)nccn23)c1 returned FBW7 activator inactive, TEAD-YAP block 80, MITF primary inactive and GPR151 activ inactive.
`COc1ccc(C(=O)c2oc3ccc(N)cc3c2C)cc1` gave FBW7 activator inactive, TEAD-YAP block 52, MITF primary inactive and GPR151 activ inactive.
`C/C(=N\NC(N)=S)c1ccc([N+](=O)[O-])cc1` gave FBW7 activator inactive, TEAD-YAP block 35.9, MITF primary inactive and GPR151 activ inactive.
COc1ccc(C(=O)NC(=S)NC2CCS(=O)(=O)C2)cc1 (stereo not drawn) was read as FBW7 activator inactive, TEAD-YAP block inactive, MITF primary inactive and GPR151 activ inactive.
`O=C(O)CNC(=O)/C(=C\c1ccc([N+](=O)[O-])cc1)NC(=O)c1ccco1` gave FBW7 activator inactive, TEAD-YAP block inactive, MITF primary inactive and GPR151 activ inactive.
`O=C1C(=C2C=CN(CCc3ccccc3)C=C2)C(=O)c2ccccc21` gave FBW7 activator inactive, TEAD-YAP block inactive, MITF primary inactive and GPR151 activ inactive.
Screening CCOCCOC(=O)c1[nH]c2c(c1C)C(=O)CC(c1cc(OC)ccc1OC)C2 (stereo not drawn) returned FBW7 activator inactive, TEAD-YAP block 45, MITF primary inactive and GPR151 activ inactive.
For CC(C(=O)N1c2ccccc2CCc2ccccc21)n1nnc(-c2ccncc2)n1 (stereo not drawn) the results were FBW7 activator inactive, TEAD-YAP block inactive, MITF primary inactive and GPR151 activ inactive.
For c1ccc(Oc2ccc(Nc3nc(N4CCOCC4)nc4c3ncn4-c3ccsc3)cc2)cc1 the results were FBW7 activator inactive, TEAD-YAP block inactive, MITF primary inactive and GPR151 activ inactive.
For O=C(c1ccccc1)n1c2ccccc2c2ccccc21 the results were FBW7 activator inactive, TEAD-YAP block 36, MITF primary inactive and GPR151 activ inactive.
`Cc1cc(=O)[nH]c(-n2[nH]c(C)c(Cc3ccccc3)c2=O)n1` gave FBW7 activator inactive, TEAD-YAP block inactive, MITF primary inactive and GPR151 activ inactive.
`CCS(=O)(=O)N1CCN(Cc2cc(OC)ccc2OC)CC1` gave FBW7 activator inactive, TEAD-YAP block inactive, MITF primary inactive and GPR151 activ inactive.
Screening CC(C)(C)N1CCN(C(C)(C)C)C1=O returned FBW7 activator inactive, TEAD-YAP block inactive, MITF primary inactive and GPR151 activ inactive.
COc1cc(C(=O)N/N=C(C)/C=C/c2ccccc2)cc(OC)c1OC was read as FBW7 activator inactive, TEAD-YAP block 64, MITF primary inactive and GPR151 activ inactive.
For CN(C)CCOc1cc(-c2cn[nH]c2)ccc1N the results were FBW7 activator inactive, TEAD-YAP block inactive, MITF primary 54.0 and GPR151 activ inactive.
`COc1ccc(O)c(/C=N/Nc2ccccn2)c1` gave FBW7 activator inactive, TEAD-YAP block inactive, MITF primary 73 and GPR151 activ inactive.
Screening COc1cc(/C=C/c2ccc(O)c(OC)c2)ccc1O returned FBW7 activator inactive, TEAD-YAP block inactive, MITF primary inactive and GPR151 activ inactive.
Screening COc1cccc(OCCn2cncn2)c1 returned FBW7 activator inactive, TEAD-YAP block inactive, MITF primary inactive and GPR151 activ inactive.
For COc1ccc(OC)c(/C=C2\N=C(c3ccccc3OC)OC2=O)c1 the results were FBW7 activator inactive, TEAD-YAP block inactive, MITF primary inactive and GPR151 activ inactive.
For COc1ccc(C2CC(=O)N(CC(=O)c3ccccc3)c3ccccc3S2)cc1OC (stereo not drawn) the results were FBW7 activator inactive, TEAD-YAP block 76, MITF primary inactive and GPR151 activ inactive.
`O=C1c2ccc(O)c(O)c2C(=O)c2c(O)ccc(O)c21` gave FBW7 activator inactive, TEAD-YAP block inactive, MITF primary 66.2 and GPR151 activ inactive.
`CCOc1ccc(C2Oc3c(Cl)cc(Cl)cc3C=C2[N+](=O)[O-])cc1OCC` (stereo not drawn) gave FBW7 activator inactive, TEAD-YAP block 64, MITF primary inactive and GPR151 activ inactive.
For O=C1OCC2=C1C(c1ccc(F)cc1)c1cc3c(cc1N2)OCO3 (stereo not drawn) the results were FBW7 activator inactive, TEAD-YAP block 50, MITF primary inactive and GPR151 activ inactive.
For NNc1ccc2nnc(C(F)(F)C(F)(F)C(F)(F)F)n2n1 the results were FBW7 activator 1.9, TEAD-YAP block inactive, MITF primary inactive and GPR151 activ inactive.
For COc1cccc(C(=O)Nc2nc3c(s2)CCC3)c1OC the results were FBW7 activator inactive, TEAD-YAP block 62, MITF primary inactive and GPR151 activ inactive.
`Oc1ccc(CCNc2ccnc(Nc3ccncc3)n2)cc1` gave FBW7 activator inactive, TEAD-YAP block 74.9, MITF primary inactive and GPR151 activ inactive.
CCN1/C(=C/c2scc(-c3ccccc3)[n+]2C)C=Cc2cc(C)ccc21 was read as FBW7 activator inactive, TEAD-YAP block 80, MITF primary inactive and GPR151 activ inactive.
NC(=O)c1cc2c(ccc3ccccc32)oc1=Nc1cc(F)ccc1F was read as FBW7 activator inactive, TEAD-YAP block inactive, MITF primary inactive and GPR151 activ inactive.
`COC(=O)C1=CN(C2CC2)C=C(C(=O)OC)C1c1cccc(O)c1` gave FBW7 activator inactive, TEAD-YAP block inactive, MITF primary inactive and GPR151 activ inactive.
For Cc1ccc(/C=N/Nc2nnc(Cc3ccccc3)c(=O)[nH]2)o1 the results were FBW7 activator inactive, TEAD-YAP block inactive, MITF primary inactive and GPR151 activ inactive.
Clc1cccc(-n2ncc3c(N4CCOCC4)ncnc32)c1 was read as FBW7 activator inactive, TEAD-YAP block 71, MITF primary inactive and GPR151 activ inactive.
For Cc1cc(C)c(C)c(S(=O)(=O)Nc2ccc(C(=O)NCc3ccccn3)cc2)c1C the results were FBW7 activator inactive, TEAD-YAP block inactive, MITF primary inactive and GPR151 activ inactive.
